Test results as given in article PMC5540273 (PLoS ONE, 2017).

Experiments:
Conditions in all cases: concentration: 1 μM, replicates: in singlicate; n = 1
MEK1 = tested on: T1, MEK1
T1 construct: gene MAP2K1

MEK2 = tested on: T2, MEK2
T2 construct: gene MAP2K2

MEK3 = tested on: T3, MEK3
T3 construct: gene MAP2K3

MEK4 = tested on: T4, MEK4
T4 construct: gene MAP2K4

MEK5 = tested on: T5, MEK5
T5 construct: gene MAP2K5

MEK6 = tested on: T6, MEK6
T6 construct: gene MAP2K6

MELK = tested on: MELK
MERTK = tested on: MERTK
MET = tested on: MET
MINK = tested on: T7, MINK
T7 construct: gene MINK1

MKK7 = tested on: MKK7
MKNK1 = tested on: MKNK1
MKNK2 = tested on: MKNK2
MLCK = tested on: T8, MLCK
T8 construct: gene MYLK3

MLK1 = tested on: T9, MLK1
T9 construct: gene MAP3K9

MLK2 = tested on: MLK2
MLK3 = tested on: MLK3
MRCKA = tested on: MRCKA
MRCKB = tested on: T10, MRCKB
T10 construct: gene CDC42BPB

MST1R = tested on: MST1R
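Also: KINOMEscan kinase panel screen.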

SMILES | %Inh (MEK1) | %Inh (MEK2) | %Inh (MEK3) | %Inh (MEK4) | %Inh (MEK5) | %Inh (MEK6) | %Inh (MELK) | %Inh (MERTK) | %Inh (MET) | %Inh (MINK) | %Inh (MKK7) | %Inh (MKNK1) | %Inh (MKNK2) | %Inh (MLCK) | %Inh (MLK1) | %Inh (MLK2) | %Inh (MLK3) | %Inh (MRCKA) | %Inh (MRCKB) | %Inh (MST1R)
Fc1ccc(-c2ncn(CCCN3CCOCC3)c2-c2cccnc2)cc1 [SB-211743] | 27% | 44% | 26% | 15% | 15% | 0% | 0% | 4% | 0% | 16% | 8% | 0% | 0% | 0% | 0% | 39% | 17% | 0% | 19% | 0%
CCCCCc1nc2c(N)ncnc2n1CCCCC [SKF-97255] | 15% | 28% | 34% | 18% | 32% | 15% | 0% | 17% | 0% | 0% | 0% | 6% | 0% | 0% | 0% | 50% | 0% | 0% | 0% | 0%
Cl.Nc1ncnc2occ(-c3ccc(NC(=O)Nc4cc(C(F)(F)F)ccc4F)cc3)c12 [SB-707548] | 15% | 57% | 0% | 23% | 91.4% | 10% | 33% | 98.3% | 17% | 62% | 22% | 56% | 98% | 44% | 40% | 65% | 65% | 11% | 0% | 28%
CC(C)(C)n1cnc2c(N)ncnc21 [SKF-97359] | 0% | 0% | 39% | 0% | 8% | 0% | 0% | 0% | 0% | 0% | 21% | 54% | 0% | 0% | 0% | 0% | 0% | 0% | 0% | 0%
CC(=O)Nc1ccc(COc2ccc(Nc3ccnc4cc(-c5ccccn5)ccc34)cc2)cc1.Cl [GW440148] | 51% | 70% | 0% | 0% | 99.5% | 18% | 5% | 11% | 5% | 11% | 0% | 0% | 6% | 5% | 0% | 0% | 0% | 13% | 0% | 56%
Cl.Oc1cccc(Nc2ccnc3cc(-c4ccncc4)ccc23)c1 [GW494601] | 33% | 100% | 0% | 18% | 99.8% | 0% | 0% | 46% | 0% | 79% | 0% | 0% | 21% | 0% | 0% | 0% | 1% | 1% | 0% | 36%
Cn1ccc2ncnc(Oc3ccc(NC(=O)Nc4ccncc4)c(Cl)c3)c21 | 40% | 32% | 0% | 0% | 4% | 0% | 0% | 0% | 0% | 0% | 0% | 0% | 0% | 0% | 0% | 5% | 0% | 0% | 0% | 17%
Cc1c2ccc(N(C)c3ccnc(Nc4cccc(S(N)(=O)=O)c4)n3)cc2nn1Cc1ccccc1.Cl.Cl [GW787226] | 12% | 34% | 29% | 75% | 98.4% | 23% | 16% | 70% | 60% | 54% | 15% | 0% | 0% | 0% | 0% | 50% | 26% | 0% | 0% | 0%
COc1cc2c(cc1OC[C@@H](O)CO)ncc1c3ccc(C#N)cc3[nH]c21 | 45% | 42% | 0% | 0% | 99.9% | 0% | 31% | 0% | 0% | 91.9% | 0% | 97.1% | 99.4% | 94.5% | 3% | 0% | 0% | 0% | 0% | 9%
COc1ccc(Nc2nccc(N3CCC(NC(=O)Nc4cccc(C(C)=O)c4)C3)n2)cc1 (centres unmarked) [GSK1379731] | 0% | 0% | 0% | 40% | 36% | 0% | 0% | 35% | 0% | 0% | 0% | 0% | 4% | 5% | 0% | 0% | 0% | 0% | 0% | 17%
